We go through 37 compounds from PubChem BioAssay (NCI).

About 83,000 compounds went through this panel and 20% of them were active in at least one assay; those are over-represented in the sample as a whole.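 Single-concentration screen, 48 h exposure, 96-well plates. Endpoint: percent growth. Below 10 = active.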 Values without a mark were called inactive. Calls of active or inactive are those of the source.

This experiment deals with HL-60(TB) leukemia. Kind of experiment: NCI-60 one-dose screen, 48 h (100 = growth as untreated, 0 = no growth, -100 = all killed). The following applies: 10 µM unless noted.
Turning to `O=C(CSc1nnc(-c2ccc3nc(-c4ccccc4)[nH]c3c2)o1)Nc1ccc(Cl)cc1`, the growth is 46.7%. For `O=C(NN1C(=O)/C(=C/C=C/c2ccc([N+](=O)[O-])o2)SC1=S)c1ccc(Cl)cc1` the value was -7.52% (active). In the case of `COc1ccc(/C=C/C(=O)c2ccc(OC)c(S(N)(=O)=O)c2)c(C(F)(F)F)c1`, the growth is 3.73% (active). `Cc1ccccc1Nc1nnc(-c2c[nH]c3ccccc23)o1`: the growth was -23.7% (active). As for `CSc1ccccc1NC(=O)c1ccc2nnn(/C(C#N)=C/c3ccccn3)c2c1`, the growth was -31.5% (active).

As for `c1ccc(-c2csc(Nc3cccc(Nc4nc(-c5ccccc5)cs4)c3)n2)cc1`, the growth is 65.9%.

Take `Cn1cc(-c2cc(N)n3nc(-c4c[nH]c5ccc(F)cc45)cc3n2)c2cc(Br)cnc21`: the growth is 33.2%.

Take `Cc1cc(C)nc(/N=C(\N)Nc2ccc(S(=O)(=O)Nc3nc(C)cc(C)n3)cc2)n1`: the growth is 94.7%. Take `COc1ccc(Nc2nc(N)n(Cc3cccc(Br)c3)n2)cc1`: the growth was -11.4% (active). Next, `COc1ccc2[nH]cc(-c3nc(N)nnc3-c3cn(C)c4ncccc34)c2c1`: 15.1%; `CSc1ccc(NC(=O)c2ccc3nn(/C(C#N)=C/c4ccccn4)nc3c2)cc1`: -18.9% (active); `CCCCSc1nc(Nc2ccc(S(N)(=O)=O)cc2)c(C#N)c(-c2cc(OC)c(OC)c(OC)c2)n1`: -28% (active). For `COc1ccccc1NC(=O)c1ccc(NC(=O)CCl)s1` the value was -53.8% (active); for `CN1C(=O)/C(=C/c2ccc(C(=O)Nc3ncc(Cc4ccc(Cl)cc4Cl)s3)cc2)SC1=S`, 19.2%; for `COc1ccc2[nH]c(O)c(N=NC(=O)COc3ccc(NC(=O)Nc4ccccc4)cc3)c2c1`, 96%. `Cc1ccc(Nc2nnc(-c3c[nH]c4ccccc34)o2)c(C)c1`: the growth is 1.4% (active).

For the compound `Clc1cccc(N/N=C/c2c[nH]c3ccccc23)n1`, the growth was 13.8%. Next, `O=c1[nH]c2ccc(Cl)cc2cc1CSc1ccc(Nc2nccc(-c3ccc4ccccc4c3)n2)cc1`: 91.4%.

For `Cc1ccc2nc(-c3ccc(-c4nnc(SCC(=O)Nc5ccc(Br)cc5)o4)cc3)[nH]c2c1`, the growth is 55.6%. For `COc1ccc(-n2c(NC(=O)N3CCN(C)CC3)c(C#N)c3ccccc32)cc1` the value was 74.2%. For `COc1ccc(NC(=O)Cn2c(/C=C/c3cccc(Br)c3)nc3ccccc3c2=O)cc1` the value was 92.9%; for `C#CCOc1cc(N(CC)CC)ccc1C(C(=O)NC(C)(C)C)N(C(=O)C1CCc2cc(F)ccc2O1)c1ccc(Br)cc1` (configuration not stated), 44.7%; for `C=CC[N+](C)(C)CCn1c2ccccc2c2nc3cc(C)c(C)cc3nc21`, 97.7%.

As to `Cc1cc(C)cc(NC(=O)Cn2cc(COn3nnc4ccccc43)nn2)c1`, the growth was 92.6%.

In the case of `COc1ccc2oc(=O)c(-c3csc(N/N=C(\C)c4cc(OC)c(OC)c(OC)c4)n3)cc2c1`, the growth is 107%. In the case of `Cc1nc2c(cnn2-c2ccccc2)c(=O)n1-c1ccc(NC(=O)c2ccc(F)cc2)cc1`, the growth was 42.5%. Next, `Nc1nnc(CS(=O)(=O)c2ccccc2)s1`: 105%. Regarding `N#Cc1cnn(C(=O)c2ccccc2Br)c1NC(=O)c1ccc(Br)cc1Cl`, the growth was 107%. With `CN1CCCN(Cc2ccc(C(=O)Nc3cccc(Nc4ccc5c(O)cccc5n4)c3)cc2C(F)(F)F)CC1`, the growth was -7.86% (active). Next, `CC(=O)Nc1ccc(-c2cn(-c3cccc(C(=O)Nc4cccc(OC(F)(F)F)c4)c3)nn2)cn1`: 95.1%; `N#Cc1ccc(-c2nn(-c3ccc(C(=O)O)cc3)cc2CNc2cccc(Br)c2)cc1`: 47%. As for `O=C(N/N=C/c1ccoc1)c1[nH]c2ccc(Br)cc2c1-c1ccccc1`, the growth is -27.3% (active). Next, `O=C(c1ccc(Cl)cc1)C1[C@H](c2ccc(Br)cc2)[C@@H](c2ccccc2)NC12C(=O)Nc1ccccc12` (some centres not stated): -32% (active); `CCCSc1nc(Nc2ccc(S(N)(=O)=O)cc2)c(C#N)c(-c2ccc(Cl)cc2)n1`: 46.3%. Next, `COc1ccc(Cn2cc(C#N)c(N)c2C(C)=O)c(OC)c1`: 99%. Next, `N#Cc1ccc(-c2nn(-c3ccc(C(=O)O)cc3)cc2CNc2ccc(Oc3ccccc3)cc2)cc1`: 34.4%. `COc1ccc(-c2nc3ccccc3n2CC(=O)N=Nc2c(O)[nH]c3ccc(OC)cc23)cc1`: the growth is 37.6%.
